In the library only some 2.5% were active in any assay of this set; here they are far more common.
NPR1 activator – GC-A stimulated cGMP production enhancers – HEK293 GC-A cells, cGMP TR-FRET, EC30 ANP, primary screen; Atrial natriuretic peptide receptor 1 (Homo sapiens), P16066; 0% at EC30 ANP, 100% saturating ANP; activation, % at 10 µM; 370,000 compounds, 0.14% hits; in the data active means activation above about 40%
HSF1 activator – HSF-1 activators, primary screen, NIH3T3-HGL cells, MG132 stress, luminescence, single point. 300,000 compounds, 1.7% hits. NIH3T3-HGL HSF-1 luciferase reporter, 8 h; 100% = twice DMSO control signal. activation, % at 9 µM. AID 504408, 2011;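 active means mean replicate activation of at least 50% with a set share of replicates each reaching 50%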
GC-B act – human GC-B receptor activators, primary screen, HEK293 GC-B cells, cGMP TR-FRET, EC30 CNP; Atrial natriuretic peptide receptor 2 (Homo sapiens), P20594; 0% at EC30 CNP, 100% saturating CNP; activation, % at 10 µM; 370,000 compounds, 0.11% hits; AID 1920062, 2024;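 active means activation at 10 µM reaching about 35% in either raw or pattern-adjusted values, limit read from the data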
Target sequence (P20594 whole entry, looked up): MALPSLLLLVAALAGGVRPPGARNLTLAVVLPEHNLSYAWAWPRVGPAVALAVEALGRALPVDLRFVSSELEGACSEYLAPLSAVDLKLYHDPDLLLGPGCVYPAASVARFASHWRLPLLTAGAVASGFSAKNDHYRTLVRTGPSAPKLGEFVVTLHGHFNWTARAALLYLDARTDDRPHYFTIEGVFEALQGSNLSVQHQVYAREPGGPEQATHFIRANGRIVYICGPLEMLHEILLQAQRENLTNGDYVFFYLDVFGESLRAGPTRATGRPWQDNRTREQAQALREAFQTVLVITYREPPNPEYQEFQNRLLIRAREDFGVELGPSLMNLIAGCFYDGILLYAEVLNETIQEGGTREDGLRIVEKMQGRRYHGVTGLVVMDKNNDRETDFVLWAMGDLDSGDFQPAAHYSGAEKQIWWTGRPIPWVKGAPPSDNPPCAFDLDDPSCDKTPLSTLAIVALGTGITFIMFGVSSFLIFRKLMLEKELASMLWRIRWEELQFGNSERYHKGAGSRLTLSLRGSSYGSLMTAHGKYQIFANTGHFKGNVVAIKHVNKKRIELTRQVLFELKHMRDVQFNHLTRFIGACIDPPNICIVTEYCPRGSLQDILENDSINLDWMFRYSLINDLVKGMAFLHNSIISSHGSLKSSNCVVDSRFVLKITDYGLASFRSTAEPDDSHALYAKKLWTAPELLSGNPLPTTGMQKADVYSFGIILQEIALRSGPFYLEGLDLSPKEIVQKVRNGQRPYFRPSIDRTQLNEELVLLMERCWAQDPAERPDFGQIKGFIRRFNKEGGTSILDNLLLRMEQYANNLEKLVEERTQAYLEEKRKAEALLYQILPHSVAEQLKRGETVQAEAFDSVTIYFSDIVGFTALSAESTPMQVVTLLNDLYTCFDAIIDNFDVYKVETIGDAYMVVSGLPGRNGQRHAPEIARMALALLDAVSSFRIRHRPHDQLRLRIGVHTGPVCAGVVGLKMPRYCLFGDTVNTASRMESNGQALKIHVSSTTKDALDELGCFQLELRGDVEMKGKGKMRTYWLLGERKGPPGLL
aDG glyco up – activators of alpha-DG glycosylation, primary screen, uHTS, Pro5-aDG cells, AlphaScreen; 360,000 compounds, 0.22% hits; alpha-DG glycosylation AlphaScreen (IIH6); 0% Pro5, 100% B10-LARGE cell signal; activation, % at 10 µM; AID 624168, 2012;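 active means activation of at least 8% versus controls, or a plate z-score of at least 8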;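 further: Pro5 are CHO cells carrying HIG-tagged alpha-DG that lacks glycosylation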
DYRK1A inh – rat Dyrk1A kinase inhibitors, primary screen, biochemical, single point, plate reader. inhibition, % at 12.5 µM. ADP-Glo luminescence, NFATc1 peptide. 310,000 compounds, 0.43% hits; in the data active means inhibition above about 50%
HSF1 inhib – HSF1 inhibitors in luciferase reporter cells, primary screen, cell-based, NIH3T3, luminescence | NIH3T3-HGL HSE-luciferase, MG132-induced, luminescence 8 h; hits give low values | activity change, negative = inhibition, % at 7.5 µM (by protocol) | 300,000 compounds, 0.77% hits;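 active means more than half of replicate wells show activity change below -50%, luminescence cut by over half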;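 further: luciferase reports HSF-1 transcriptional activity via heat shock element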
Numbers stand for hits; n = inactive; u = inconclusive; x = no result given.

SMILES	NPR1 activator	HSF1 activator	GC-B act	aDG glyco up	DYRK1A inh	HSF1 inhib
CCOC(=O)c1[nH]cnc1N=Nc1c(O)ccc2ccccc12	n	n	38	n	n	n
Cc1ccc(/C=c2\sc3nc(-c4cccnc4)nn3c2=O)cc1	n	n	n	n	n	n
Cc1ccccc1NC(=O)Cc1nc(COC(=O)/C=C/c2ccc(F)cc2)cs1	n	x	n	n	x	x
CC(=O)Nc1ccc(N=Nc2ccccc2)cc1	n	60	n	n	n	n
Cc1ccccc1OCC(=O)N/N=C/c1ccc(Sc2nc3ccccc3s2)o1	n	n	n	n	n	n
Cc1cc(NCc2ccccn2)n2nc(C)c(-c3ccc(Cl)cc3)c2n1	n	x	n	n	n	x
CCN(CC)C(=O)CSc1nc2c(sc(=S)n2CC)c(=O)n1-c1ccccc1	n	n	n	n	n	n
O=C(Nc1cccnc1)c1ccc([N+](=O)[O-])o1	n	n	n	n	n	n
CC(=O)NCCCOc1ccc([N+](=O)[O-])cc1Cl	n	56	n	n	n	n
CSc1nc2ccc(NS(=O)(=O)c3ccc([N+](=O)[O-])cc3)cc2s1	n	n	n	n	x	-89
COC(=O)C(Cc1ccc(OC(=O)c2ccc(Cl)cc2)cc1)N1Cc2ccccc2C1=O (stereo unspecified)	n	n	n	n	n	n
Nc1[nH]c(C(=O)c2ccc(Br)cc2)c(-c2ccc(Cl)cc2Cl)c1C(=O)NCCc1c[nH]c2ccccc12	n	x	n	x	x	x
COc1ccc(Nc2nc(NCc3ccco3)nc(N)c2[N+](=O)[O-])cc1	n	66.4	n	n	x	n
CCN(C(=O)Cc1c(C(=O)O)n(C)c2ccccc12)c1ccc(F)cc1	n	n	n	n	n	n
O=[N+]([O-])c1cc2c(c(CSc3nnc(Nc4ccccc4)s3)c1)OCOC2	n	n	n	n	n	n
CCOC(=O)c1sc2nc(CC(=O)OC)nc(NCc3ccc(F)cc3)c2c1C	n	n	n	n	n	n
CSc1nc(NC(C)(C)C)nc(Oc2ccc(=O)[nH]n2)n1	n	52	n	n	n	n
CC(C)COc1ccc(C(=O)OCC(=O)NCc2cccs2)cc1	n	x	n	n	n	x
Cc1cccc(NC(=O)CCc2c(C)nn(-c3ccc(N4CCCCC4)nn3)c2C)c1	n	64	n	n	n	n
CCC(C)NCC(O)COCc1ccc(Cl)cc1 (stereo unspecified)	n	n	n	n	n	n
COC(=O)CSc1nc2cc(C)ccc2cc1C#N	n	64.7	n	n	n	n
Clc1ccccc1CN(Cc1ccco1)Cc1nnnn1C1CCCC1	n	69	n	n	n	n
COc1cccc(-c2csc(NC(=O)Nc3ccccc3)n2)c1	n	n	n	n	n	-60.2
C=CCn1c(C)cc(C(=O)COC(=O)COc2ccccc2C#N)c1C	n	n	n	n	n	n
Cn1nc(C(C)(C)C)cc1NC(=O)C1(C)CCN1C(=O)c1ccccc1CCc1ccccc1 (stereo unspecified)	n	x	n	n	x	x
SMILES	NPR1 activator	HSF1 activator	GC-B act	aDG glyco up	DYRK1A inh	HSF1 inhib
CCn1cc(C(=O)OCC(=O)Nc2cc(S(=O)(=O)N(C)C)ccc2C)c(=O)c2ccc(C)nc21	n	n	n	n	n	n
O=C(CCS(=O)(=O)c1ccccc1)N(CCCN1CCOCC1)c1nc2ccc(F)cc2s1	n	147	n	n	n	n
COc1cccc(NC(=O)Cn2c(=O)oc3cc(S(=O)(=O)N4CCCC4)ccc32)c1	n	n	n	n	n	-56
COC(=O)c1sc(NC(=O)COc2c(C)cccc2C)nc1C	n	n	n	n	n	n
COc1ccc(N2C(=O)/C(=C\c3ccco3)N=C2SCC(=O)NC(C)(C)C)cc1Cl	n	u	n	n	n	n
CCOc1cc(/C=C\[N+](=O)[O-])ccc1OCC(=O)N1CCOCC1	n	310	n	n	n	n
Cc1cc(C(=O)COC(=O)C2CCN(C(=O)c3ccc(Cl)cc3)CC2)c(C)n1CC1CCCO1 (stereo unspecified)	n	n	n	n	n	n
CC(=O)NCCC(=O)Nc1nc(-c2cccs2)c(-c2cccs2)s1	n	182	n	n	n	n
CNc1ncc(C(=O)c2ccccc2)s1	n	57.5	n	n	n	n
COc1ccc2c(c1OC)C(=O)N(c1cccc(C)c1)C2=O	n	n	n	n	n	n
CCOC(=O)[C@@]12CCC3=C1N(CCC3)C(=O)[C@H](CC(=O)NCc1ccccc1)C2	n	x	n	x	x	x
CC(C)Nc1nc(Cl)nc(N(C#N)CN2C(=O)c3ccccc3S2(=O)=O)n1	n	118	n	n	n	n
Cc1cc(-c2csc(Nc3ccccn3)n2)ccc1F	n	80	n	n	n	n
COC(=O)c1c(NC(=O)c2nn(C)cc2Cl)sc2c1CCCC2	n	58.0	n	n	n	n
NC(=O)COc1ccccc1	n	79	n	n	x	n
Cc1nc2ccc(NC(=O)CCS(=O)(=O)c3ccccc3)cc2s1	n	n	n	n	n	n
COc1ccc(/C=N/NC(=O)CN(C)S(=O)(=O)c2ccc(NC(C)=O)cc2)cc1	n	n	n	n	x	-59.6
CCN(CC)C(=O)CSC1=N/C(=C/c2ccco2)C(=O)N1c1ccc(OC)c(Cl)c1	n	67	n	n	n	n
CC(C)(C)c1ccc(OCc2ccc(C(=O)NCc3cccnc3)o2)cc1	n	112	n	n	n	n
O=C1NC(c2ccc(Cl)cc2)Nc2ccccc21 (stereo unspecified)	n	70	n	n	n	n
O=C(NC1CCCC1)C(=O)N(Cc1cccnc1)C(C(=O)NC1CCCC1)c1ccco1 (stereo unspecified)	n	n	n	n	n	n
CN1CC=C2C(C#N)=C(N)C(C#N)(C#N)C(c3cccc(Cl)c3Cl)C2C1 (stereo unspecified)	n	113	n	n	n	n
Cc1cc(C)n(-c2nc3ccccc3nc2N2CCN(C(=O)c3ccc(F)cc3)CC2)n1	n	62	n	n	n	n
CCOC(=O)N1CCN(C(=O)c2ccc3c(=O)n(-c4ccccc4F)c(=S)[nH]c3c2)CC1	n	n	n	n	x	n
CC(C)(C)C(=O)N1CCN(CCN2C(=O)c3cccc4cccc(c34)C2=O)CC1	n	n	n	n	x	-53
CCOC(=O)CNc1c(-c2ccc(O)cc2)nc2ccc(Cl)cn12	n	72	n	n	n	n

Source: PubChem (several laboratories)
